From PubChem BioAssay AID1458 (National Center for Advancing Translational Sciences (NCATS), 2008) come the findings set out here.

Each structure is given as a SMILES string. Among all 210,000 compounds or so, about 5,900 (2.8%) were called active. Not shown: some 5% with an inconclusive outcome. For the sample, actives were picked, then their nearest neighbours and some compounds at random. Unmarked numbers belong to inactive results. Calls follow the shape of the dose curve; as a rule, active = well fitted activation curve with a large enough effect; inconclusive = small, poorly fitted or top-dose-only effect; inactive = no such curve, though single readings can be large or run the other way.
Potency is read from the fitted curve at half-maximal effect.

The assay can be described thus: qHTS Assay for Enhancers of SMN2 Splice Variant Expression. Also: nearly all actives have a fitted effect of over 55% in size. As to activity change, positive = activation: % of control where 0% means no effect. The note with it: HEK293 SMN2-luciferase splicing reporter, luminescence, 30-36 h; series mostly up to 46.1 µM; activity change, positive = activation: at the top concentration. In short, it runs like this: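 HEK293 cells carry an SMN2 […]–luciferase reporter in which exon 7 inclusion puts luciferase in frame. Cells were plated 10-12 h before compound addition, then incubated 30-36 h at 37C. ONE-Glo luminescence was read; sodium butyrate at 4.5 mM final served as control.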
A general note: In qHTS, concentration-response curves come from the screen itself.
Take `COc1ccc(-c2csc(-c3cccs3)n2)cc1OC`: the Potency was 14.1 µM (active).
Regarding `O=C(CSc1nnc(-c2ccncc2)o1)NCc1ccc(Cl)cc1`, the “activity change, positive = activation” value is -0.354%.
On to `Cc1ccc(C(=O)CSc2nc(-c3ccccc3)nc3c2CCCC3)c(C)c1`, for which the “activity change, positive = activation” value is 2.13%.
For `Cc1cccc(N2CCN(c3c(CN4CCCC4)c(=O)oc4ccccc34)CC2)c1C`, the “activity change, positive = activation” value was -9.24%.
Consider `COc1ccccc1CNC(=O)CCCn1c(=O)c2ccccc2n(CC(=O)Nc2ccc(C)cc2Cl)c1=O`, for which the “activity change, positive = activation” value was 10%.
Take `CCOc1ccc(CCNC(=O)c2cc3c(=O)n(C)c4ccccc4c3n2C)cc1`: the “activity change, positive = activation” value is 14.5%.
With `O=c1oc2ccccc2cc1-c1csc(Nc2ccc(O)cc2)n1`, the Potency is 11.2 µM (active).
For the molecule `CC(NC(=O)c1cc(-c2ccccc2)on1)c1ccccc1` (stereo not drawn), the “activity change, positive = activation” value was -1.13%.
Same read-out and setting: under `CC(=O)Nc1ccccc1NC(=O)c1cc(C)cc(C)c1` stands -2.07%; under `Cn1c(CC(=O)Nc2ccccc2)nnc1SCC(=O)c1ccccc1`, -15.5%.
On to `Cc1ccc(C)c(N2CCN(C(=O)CCc3c(C)nc4c(c3C)c(=O)n(C)c(=O)n4C)CC2)c1`, for which the “activity change, positive = activation” value was 4.7%.
Same read-out and setting: under `COc1cccc(-c2nc(S(=O)(=O)c3ccc(C)cc3)c(NCc3ccccc3)o2)c1` stands 14.4%.
Still for that read-out and setting: under `Brc1cccc(-c2nnn3c2nc(NC2CCCCC2)c2ccccc23)c1` stands -4.5%; under `Cc1ccc(-c2cc(C(=O)NCc3cn(C)nc3C)c3cc(Br)ccc3n2)cc1`, 21.7%; under `O=C(COc1ccc(Cl)cc1)Nc1ccc(-c2nc3cc(Cl)ccc3o2)c(O)c1`, 21.9%.
Still for that read-out and setting: the value for `Cc1ccc(-n2nc(C)c(C(=O)O)c2-n2cccc2)cc1` was 3.71%.
Regarding `Cc1ccc(NC(=O)Nc2ccc3oc(C)nc3c2)cc1`, the Potency was 11.2 µM (active).
With `S=c1[nH]nc(-c2cccnc2)n1/N=C/C(Cl)=C\c1ccccc1`, the Potency was 12.6 µM (active).
Regarding `COc1ccc(/C=C/C(=O)Nc2ccc(C34CC5CC(CC(O)(C5)C3)C4)cc2)cc1OC`, the Potency was 12.6 µM (active).
The same measure, in the same setting: the value for `COc1ccc(/C=N/Nc2nc3ccccc3o2)cc1OC` was 6.31 µM (active); that for `O=C(COc1ccc2oc3c(c2c1)CCCC3)Nc1ccccn1` was 20 µM (active).
Regarding `COc1ccc(N(C)C(=O)CCS(=O)(=O)c2cccc3nsnc23)cc1`, the “activity change, positive = activation” value is 9.32%.
As for `COc1ccc(-c2noc(-c3ccc(C)cc3)n2)cc1`, the Potency was 17.8 µM (active).
Consider `CCOC(=O)c1cn(Cc2cccc(C)c2)nn1`, for which the “activity change, positive = activation” value was 0.18%.
With `Cc1nc2nc(SCC(=O)N(Cc3ccccc3)C(C)C)nn2c(C)c1Cc1ccccc1Cl`, the “activity change, positive = activation” value is -19.2%.
Still for that read-out and setting: the value for `CCNC(=O)CC1C(=O)N(c2ccc(F)cc2)C(=O)N1Cc1ccc(C)cc1` (stereo not drawn) was -20.3%.
`CC(C)[C@@H]1NC(=O)[C@H](Cc2ccccc2)NC(=O)[C@@H](CC(=O)O)NC(=O)CNC(=O)[C@H](CCCNC(=N)N)NC1=O`: the “activity change, positive = activation” value was -22.6%.
The same measure, in the same setting: under `COc1cc(/C=N\Nc2ccc([N+](=O)[O-])cn2)ccc1OCC(=O)O` stands 7.65%; under `Cc1cccc(NC(=O)C2CCCN2S(=O)(=O)c2cccc3nsnc23)c1C` (stereo not drawn), -4.32%.
On the same count and under the same terms, under `COc1ccc(CC(=O)c2ccc(O)cc2O)cc1OC` stands 19.7%.
The same measure, in the same setting: the value for `COc1ccc(N/N=C2/CCCCC2=O)cc1` was 18.6%; that for `COc1ccc2nc(Nc3nc(-c4cc5ccccc5oc4=O)cs3)sc2c1` was 4.66%; that for `Cc1cc(C)cc(NS(=O)(=O)c2ccc3[nH]cc(C(=O)N4CCCCC4)c(=O)c3c2)c1` was 0.685%.
Consider `Cc1nnc(NCc2ccccc2)c2c1nnn2Cc1ccc(F)cc1`, for which the “activity change, positive = activation” value was -3.87%.
Turning to `O=C(CSCc1cccs1)N1CCCC1`, the Potency was 12.6 µM (active).
The same measure, in the same setting: under `COC(=O)c1sc(NC(=O)c2csc3c2CCCC3)nc1C` stands 2.51 µM (active).
Regarding `CC(C)CNC(=O)c1cc(-c2ccc(Br)cc2)on1`, the Potency is 12.6 µM (active).
For the molecule `CC(C)c1ccc(C(=O)NCCCc2ccccc2)cc1`, the Potency was 14.1 µM (active).
For the molecule `CCc1nn(CCCC(=O)NC(C)c2ccccc2)c(=O)c2cc3occc3n12` (stereo not drawn), the “activity change, positive = activation” value is 4.04%.
Same read-out and setting: under `Cc1ccnc(NC(=O)CCCOc2ccccc2)c1` stands -24.8%; under `c1cnn(-c2cc(N3CCOCC3)ncn2)c1`, -14%; under `COc1cccc(NC(=O)N2CCN(C(=O)c3nsc4ccccc34)CC2)c1`, -19.1%.
On the same count and under the same terms, under `COc1ccc(Cl)cc1-n1c(CCC(=O)O)ccc1-c1ccc(C)cc1` stands -4.16%.
For the molecule `Cc1noc(/C=C/N(C)C)c1S(=O)(=O)N1CCCC(C(=O)Nc2cccc(F)c2)C1` (stereo not drawn), the “activity change, positive = activation” value is 11.2%.
On the same count and under the same terms, under `Clc1ccc(-c2nnc(SCc3nc4ccccc4s3)o2)cc1` stands 32.9%; under `Cn1c(=NC(=O)CSCC(=O)N2CCCCC2)sc2ccccc21`, 4.56%; under `Cc1c(C=O)n(C)n(-c2ccccc2)c1=O`, 22.8%.
On the same count and under the same terms, the value for `COc1ccccc1-c1noc(CSc2nnc(-c3ccccc3)n2-c2ccc(C)c(C)c2)n1` was 6.46%.
With `COc1cc(OC)c(NC(=O)c2c3c(nn2C)-c2ccccc2SC3)cc1Cl`, the “activity change, positive = activation” value is -7.27%.
Turning to `COc1ccccc1CNc1ncnc2ccc(-c3c(C)noc3C)cc12`, the Potency is 10 µM (active).
As to `Cc1ccc(NC(=S)NCc2ccccc2Cl)c(C)c1`, the “activity change, positive = activation” value was 12.2%.
Same read-out and setting: under `Cc1nc2nc(NCc3cccc(Br)c3)[nH]n2c(=O)c1Cc1ccccc1` stands 0.373%; under `CCCCCC(=O)Nc1ccc2oc(-c3ccncc3)nc2c1`, -15.7%.
As for `c1ccc2sc(SCCSc3nc4ccccc4s3)nc2c1`, the activity change, positive = activation is -8.26% [at 9.22 µM].
Same read-out and setting: under `Cc1ccc(-c2cc(N)n(Cc3cccc(Cl)c3)n2)cc1` stands -34%.
Regarding `Cc1ccc(C)c(Nc2nnc(-c3ccc(C)c(S(=O)(=O)N4CCCCC4)c3)c3ccccc23)c1`, the “activity change, positive = activation” value was -14.7%.
Still for that read-out and setting: under `CNC(=O)CSc1nnnn1-c1ccc(C)cc1C` stands -16.8%; under `CCOc1ccccc1NC(=O)CCS(=O)(=O)c1cccc2nsnc12`, 7.78%; under `COC(=O)Cn1cc(C(=O)c2cccs2)c2ccccc21`, 8.54%.
Consider `O=C(Nc1cccc(C(=O)N2CCCC2)c1)c1ccccc1`, for which the “activity change, positive = activation” value is 9.99%.
Still for that read-out and setting: the value for `O=C(c1ccc2c(c1)N(Cc1ccccc1)C(=O)c1ccccc1S2(=O)=O)N1CCCC1` was -0.292%; that for `COC(=O)CSc1nc(C)c2ccc(OC)cc2n1` was -3.05%.
On the same count and under the same terms, the value for `O=C(Nc1ccc2c(c1)OCCO2)c1ccc(Cl)c(S(=O)(=O)N2CCCCC2)c1` was -62.2%.
Regarding `COc1ccc(-c2csc(Nc3ccccn3)n2)cc1`, the Potency was 2.24 µM (active).
Turning to `Cn1c2ccccc2c(=O)c2c(=O)n(Cc3ccco3)c(COc3ccccc3)nc21`, the Potency is 35.5 µM (active).
As to `COc1cc2ccccc2cc1C(=O)Nc1cccc(-c2nc3ccccc3o2)c1`, the “activity change, positive = activation” value is -1.36%.
Regarding `O=C(NCCCO)c1nn(-c2ccc(Cl)cc2)nc1CO`, the “activity change, positive = activation” value was -6.62%.
With `COc1ccc(NS(=O)(=O)c2ccc(NC(=S)NC(=O)CC(C)C)cc2)cc1`, the “activity change, positive = activation” value was 2.37%.
